# Results with a measured potency or affinity are listed apart. Calls of active or inactive are those of the source.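 The calls were made as follows: active = Loss of cell signal with fitted half-effect dose at or below twice the top valid tested dose; inconclusive = Poor fit, or flat fit from -70 to -30 percent; inactive = Half-effect above limit, rising signal, or flat within 30 percent.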
# Assay: HEK293T cell cytotoxicity, dose response, cytotoxicity control for HIV Vif inhibitor project, cherry-picks (AID 652208)
# Conditions: HEK293T viability, CellTiter-Glo luminescence, 24 h; series mostly up to 26 µM
row,SMILES,outcome
1,CC(O)CN(C)CC/C=C1/c2ccccc2CSc2ccccc21 (configuration not stated),inactive
2,O=C(Nc1cccc(-c2cc3ccccc3oc2=O)c1)c1ccc(Br)o1,inactive
3,NS(=O)(=O)c1ccc(-c2ccc(/C=C3\SC(=O)NC3=O)o2)cc1,inactive
4,Cc1cc(OCC(C)C)ccc1/C(O)=C1/C(=O)C(=O)N(Cc2cccnc2)C1c1ccncc1 (configuration not stated),inactive
5,O=C(CCCSc1nc2ccccc2c(=O)[nH]1)c1ccccc1,inactive
6,CC(C)C(NC(=O)c1ccccc1NC(=O)C(C)(C)C)C(=O)N1CCOCC1 (configuration not stated),inactive
7,CCN(CC)c1ccc2cc(-c3nnc(-c4ccccc4)o3)c(=O)oc2c1,inactive
8,Cc1ccc2c(c1)N(CC(=O)N1CCCCCC1)C(=O)C(C)O2 (configuration not stated),inactive
9,CCN(C(=O)COc1ccc(C)cc1OC)c1cccc2ccccc12,inactive
10,N#Cc1c(C(F)(F)F)cc(-c2ccco2)nc1SCc1ccncc1,inactive
11,COc1ccc(CCNC(=O)[C@@H](NC(N)=O)C(C)C)cc1,inactive
12,COc1ccc([C@H]2CC(=O)C=C(c3cc4ccccc4s3)C2)cc1,inactive
13,CCN1c2ccccc2NC2C1C(C(C)=O)C(=O)N2c1ccc(Cl)cc1 (configuration not stated),inactive
14,CCC(C)C(=O)Nn1c(C2CC2)nc2cc(OC)c(OC)cc2c1=O (configuration not stated),inactive
15,CC1(C)CC(=O)C2=C(C1)Nc1ccccc1N(C(=O)C1CC1)C2c1ccco1 (configuration not stated),inactive
16,COc1ccc(CC(NC(C)=O)C(=O)NC2CCN(C(=O)c3ccccc3F)CC2)cc1 (configuration not stated),inactive
17,CCCOc1ccc(C(O)(CCC)CCN2CCCCC2)cc1 (configuration not stated),inactive
18,CN1CCN(C(=S)c2ccc(OCC(=O)Nc3cccc(C(F)(F)F)c3)cc2)CC1,inactive
19,Oc1[nH]c(=S)sc1/C=C1\C(c2ccccc2)=Nc2ccccc21,inactive

row,SMILES,outcome
1,O=C(c1cc(COc2cccc3cccnc23)on1)N1CCC[C@H]1CO,inactive
2,Cc1nn(C)cc1CN(C)Cc1ccc(OCC(O)CN2CCCCC2)cc1 (configuration not stated),inactive
3,CCN(CC)c1ccc2cc(C(N)=O)c(=O)oc2c1,inactive
4,O=C(CCNC(=O)c1ccco1)Nc1ccc(OC(F)(F)F)cc1,inactive
5,CCN1CCN(c2cc(=O)n(-c3cc(Cl)ccc3C)c(=O)[nH]2)CC1,inactive
6,CCOc1ncccc1C(=O)OCc1ccccc1,inactive
7,Cc1ncoc1C(=O)N1CCCC(C(=O)c2ccc(Oc3ccccc3)cc2)C1 (configuration not stated),inactive
8,Cc1cc(NC(=O)CSc2nc3ccccc3c(=O)n2-c2ccccc2)no1,inactive
9,CC(C)(C)NC(=O)NC(=O)COc1ccccn1,inactive
10,Cc1ccc(Nc2cc(=O)[nH]c(=O)[nH]2)cc1C,inactive
11,NC(=O)c1sc2nc(-c3ccccc3)ccc2c1N,inactive
12,COc1ccccc1CNC(=O)CSC1=NCCS1,inactive
13,COc1ccc(CN(CC(=O)NC2CCCC2)C(=O)CN2C(=O)COc3ccccc32)cc1,inactive
14,Cc1ccc(NC(=O)/C=C/c2ccco2)nc1,inactive
15,CCn1c(/C=C/c2ccc(F)cc2)nc2ccccc2c1=O,inactive
16,COc1ccc(C(=O)Nc2c(Cl)cc(Cl)cc2C(=O)N2CCOCC2)cc1,inactive
17,Cc1nc(C)n(CC(=O)N2CCCC(C(=O)c3ccc(C(F)(F)F)cc3)C2)n1 (configuration not stated),inactive
18,COc1ccc(CNC(=O)CN2C(=O)NC(c3ccccc3)(c3ccccc3)C2=O)cc1,inactive

# Reference: PubChem BioAssay AID652208 (Broad Institute, 2013)
